Measurements: PubChem BioAssay AID504692 (The Scripps Research Institute Molecular Screening Center, 2011)
About 2,000 (0.59%) of roughly 340,000 compounds were called active. Cut-off read from the data, not from the text of the source: active = activation mostly above about 9.5% (no sharp cut-off); inactive = mostly below about 7.6%. For the sample, actives were picked, then their nearest neighbours and some compounds at random.

molecular target: 5-hydroxytryptamine receptor 5A (Homo sapiens) (UniProt P47898); test: activation of human 5-HT5A receptor – cell-based, luminescence, full-deck HTS, counter-screen for OPRM1-OPRD1 heterodimer agonist project, primary screen (AID 504692); details: HTR5A agonist assay, at 9.3 µM, stronger effect = higher value;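 note: 0% = cells with vehicle only and 100% = reference agonist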
Sequence (P47898 whole entry, looked up): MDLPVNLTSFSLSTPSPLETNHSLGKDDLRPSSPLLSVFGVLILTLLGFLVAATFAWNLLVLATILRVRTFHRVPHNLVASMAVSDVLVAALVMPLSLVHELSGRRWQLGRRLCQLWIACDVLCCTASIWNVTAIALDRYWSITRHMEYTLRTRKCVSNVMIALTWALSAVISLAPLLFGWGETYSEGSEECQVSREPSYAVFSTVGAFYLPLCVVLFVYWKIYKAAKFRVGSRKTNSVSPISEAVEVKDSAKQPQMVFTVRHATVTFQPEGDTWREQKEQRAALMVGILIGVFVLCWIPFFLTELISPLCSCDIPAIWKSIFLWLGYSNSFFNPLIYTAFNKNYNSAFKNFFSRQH

Structure (SMILES) | activation
Cc1ccc(CNC(=O)C2CCCN2C(=O)NCc2ccccc2)cc1 (stereo not given) | -0.36% (inactive)
CCN(CC)S(=O)(=O)c1cccc(NC(=O)c2ccc(S(=O)(=O)N3CCCC3)cc2)c1 | 13.2% (active)
CCOc1ccc(NC(=O)c2cc(C)nc3ccccc23)cc1 | 6.43% (inactive)
Cc1cc(C(=O)NNS(=O)(=O)c2ccccc2C(F)(F)F)nn1C(C)(C)C | -2.85% (inactive)
CC(=O)N1CCN(c2ccccc2NC(=S)NC(=O)c2cc3ccccc3o2)CC1 | 16.4% (active)
COc1ccc(C(=O)NCc2ccc(C)cc2)cc1S(=O)(=O)N1CCCC1 | 5.16% (inactive)
CCCN1C(=O)C(NS(=O)(=O)c2ccc(N)cc2)(C(F)(F)F)C(C(=O)OC)=C1C (stereo not given) | -4.18% (inactive)
CN(CC(=O)Nc1ccccc1Cl)C(=O)COc1cccc2c1OC(C)(C)C2 | 2.73% (inactive)
Cc1ccc2nc(-c3ccncc3)cc(C(=O)Nc3ccc(OC(F)F)cc3)c2c1 | 1.14% (inactive)
CNC(=O)c1c(NC(NC(=O)c2ccco2)C(=O)c2ccc(Cl)cc2)sc2c1CCCC2 (stereo not given) | -4.03% (inactive)
COc1ccc(/C=C2/CCCc3ccccc3C2=O)cc1 | -2.8% (inactive)
CCOC(=O)c1ccccc1NS(=O)(=O)c1c(C)nc2sccn2c1=O | -1.95% (inactive)
O=C(CCl)N(Cc1cccc([N+](=O)[O-])c1)c1cccc(Cl)c1 | 40.9% (active)
CCSc1nc(O)c(C(c2cccc(OC)c2)c2c(O)nc(SCC)[nH]c2=O)c(=O)[nH]1 | 6.11% (inactive)
Cc1ccc(-n2c(SCC(=O)NCCC3=CCCCC3)nc3n[nH]c(C)c3c2=N)cc1Cl | 12.6% (active)
COc1ccc(S(=O)(=O)Nc2cccnc2)c(Cl)c1Cl | -1.41% (inactive)
CC[C@]12c3[nH]c4ccc(Cl)cc4c3CCN1C(=O)[C@@H](CC(=O)NCCCOC)C[C@@H]2C(=O)N1CCN(C(=O)c2ccco2)CC1 | -0.61% (inactive)
Cc1ccc(CN2CCN(Cc3ccc(OCCO)cc3)CC2CCO)o1 (stereo not given) | 15% (active)
COc1ccc(NC(=O)COC(=O)c2ccc(NS(=O)(=O)/C=C/c3ccccc3)cc2)cc1 | -1.75% (inactive)
CC(C)(C)OC(=O)N1CCC(NC(=O)c2[nH]cnc2C(=O)N[C@@H](Cc2ccccc2)C(=O)OCc2ccccc2)CC1 | 38% (active)
CCN(CC)CCNS(=O)(=O)c1ccc(/C=C/C(=O)O)cc1 | 6.16% (inactive)
COc1ccc(CNc2nccs2)cc1 | -2.48% (inactive)
COc1ccc(CCNS(=O)(=O)c2cccc([N+](=O)[O-])c2)cc1 | 9% (inactive)
O=C1CCCN2N=C(SCC(=O)Nc3ccc(Br)cc3)SC2=N1 | -3.71% (inactive)

Structure (SMILES) | activation
CC(=O)N1CCN(S(=O)(=O)c2c(F)cc(F)c(Cl)c2F)CC1 | 11.6% (active)
CCOC(=O)[C@H]1CCC[C@@H](NS(=O)(=O)c2ccc(NC(C)=O)cc2)C1 | 12.5% (active)
COc1ccc(CCNC(=O)C(Sc2ccccn2)c2ccccc2)cc1OC (stereo not given) | 2.72% (inactive)
CC1Cc2ccccc2N1C(=O)CSc1nnc(-c2ccc(S(=O)(=O)N3CCCC3)cc2)n1C (stereo not given) | 2.27% (inactive)
COc1c(Cl)cc(C(=O)Nc2ccc(Cl)cn2)cc1Cl | 18.5% (active)
CNC(=S)N/N=C/c1ccc(OCc2ccccc2)c(Br)c1 | 14.9% (active)
Cc1cc(C)c(S(=O)(=O)N(C)CC(=O)NCC2CCCO2)c(C)c1 (stereo not given) | 8.59% (inactive)
Cc1ccc(CNC(=O)[C@@H](NC(=O)Cc2ccccc2)C(C)C)cc1 | -1.89% (inactive)
O=C(CN(C(=O)c1csnn1)c1cccc(F)c1)NCc1ccc(F)cc1 | -2.96% (inactive)
Cc1cc(C)c(S(=O)(=O)NCC(c2ccc3c(c2)OCO3)N2CCOCC2)c(C)c1 (stereo not given) | -4.07% (inactive)
Cc1c(C2=CCN(S(=O)(=O)c3ccc(Cl)cc3)CC2)c2ccccc2n1C | 1.24% (inactive)
CCc1ccc(C(=O)OCC(=O)Nc2cccc(S(=O)(=O)NC3=NCCCCC3)c2)cc1 | 7.2% (inactive)
CCc1ccc(CNC(=O)C2CCN(c3nnc(C)c4c(C)n(-c5ccc(C)cc5)nc34)CC2)cc1 | 11.9% (active)
Cc1ccc(C(=O)N/C(=C\c2ccco2)C(=O)N2CCSCC2)cc1C | 1.54% (inactive)
CCOc1ccc(CCNC(=O)CCc2nnc3ccc(N4CCCC4)nn23)cc1OCC | -0.94% (inactive)
CSCCC(NS(=O)(=O)/C=C/c1ccccc1)C(=O)N1CCC(C)CC1 (stereo not given) | -0.99% (inactive)
Cn1c(CCC(=O)Nc2ccccc2F)nnc1SCC(=O)Nc1ccccc1Cl | -0.17% (inactive)
CC(C)OC(=O)c1sc2nc3c(cc2c1N)C(=O)CCC3 | 5.9% (inactive)
CCc1cc2c(N3CCN(c4nnc(CC)s4)CC3)ncnc2s1 | 10.4% (active)
CCOc1ccc(S(=O)(=O)NCCCn2ccnc2)cc1NC(C)=O | 2.78% (inactive)
COc1ccc(C(=O)O/N=C(\N)Cc2ccc(Cl)cc2Cl)cc1OC | 27.1% (active)
Cc1ccccc1NC(=O)CSc1ccc2nnc(-c3ccccn3)n2n1 | -2.77% (inactive)
CC1CCC2CCCCC2N1C(=O)c1cc([N+](=O)[O-])cc([N+](=O)[O-])c1 (stereo not given) | 4.16% (inactive)
CC(CNS(=O)(=O)c1ccc(Br)cc1)CN(C)C (stereo not given) | 0.38% (inactive)

Structure (SMILES) | activation
CC1(C)C(C=C(Cl)Cl)C1C(=O)N(Cc1ccc(Cl)cc1)C1CCS(=O)(=O)C1 (stereo not given) | 0.53% (inactive)
O=C(COC(=O)CCCNC(=O)c1ccc(Cl)cc1)Nc1cc(Cl)ccc1Cl | 7.08% (inactive)
Cc1ccccc1OCC(=O)Nc1nnc(S(=O)(=O)N2CCCC2)s1 | 4.03% (inactive)
O=C(Cc1ccc(Br)cc1)N1CCN(c2ccccn2)CC1 | 0.82% (inactive)
Cc1ccc(C)c(N2CCN(S(=O)(=O)c3ccc4c(c3)oc(=O)n4C)CC2)c1 | 0.11% (inactive)
O=S(=O)(NCc1cccnc1)c1ccc(Cl)nc1 | -5.88% (inactive)
CC(=O)Nc1ccc(C(=O)Nc2cccc(S(=O)(=O)NC3=NCCC3)c2)cc1 | 1.89% (inactive)
CC(=O)c1c(C)[nH]c(C(=O)OCC(=O)NCCC(C)C)c1C | -1.47% (inactive)
CC[C@]12c3[nH]c4cc(CCC(=O)N(C)C)ccc4c3CCN1C(=O)[C@@H](CC(=O)NCCCN(C)C)C[C@@H]2C(=O)N1CCN(C(=O)c2ccco2)CC1 | 4.2% (active)
COc1ccccc1C(=O)Nc1cccc(C(=O)N2CCOCC2)c1 | 3.58% (inactive)
Cn1c(=O)[nH]c(=O)c2c1nc(N(CCO)Cc1ccccc1)n2Cc1ccccc1Cl | -3.62% (inactive)
O=C(c1cnc(Cl)c(Cl)c1)N1CCN(S(=O)(=O)c2ccc(F)cc2)CC1 | -1.02% (inactive)
CC[C@]12c3[nH]c4cc(CCC(=O)N(C)C)ccc4c3CCN1C(=O)[C@@H](CC(=O)NCc1ccco1)C[C@@H]2C(=O)N1CCN(C(=O)c2ccco2)CC1 | -2.65% (inactive)
O=C(Nc1ccccc1Cl)O/N=C(/c1ccccc1)c1ccccn1 | 12.7% (active)
O=C(NCc1ccco1)/C(=C\c1cccc([N+](=O)[O-])c1)NC(=O)c1ccco1 | 0.85% (inactive)
Cc1ccc(C)c(Cn2nnc3c(=O)[nH]c(C(=O)Nc4ccc(F)cc4)nc32)c1 | -2.89% (inactive)
CCc1ccc(C(=O)NC(=S)Nc2ccccc2N2CCOCC2)cc1 | -3.97% (inactive)
COc1ccc(CN2CCN(C(=O)CCC(=O)Nc3nnc(C(C)C)s3)CC2)cc1F | 2.2% (inactive)
COc1cccc(/C=N/NC(=O)c2[nH]nc3c2CCc2ccccc2-3)c1O | 18.3% (active)
O=C1CCCC2=C1C(c1cccs1)n1nc(SCc3ccccc3)nc1N2 (stereo not given) | 1.85% (inactive)
Cn1nc(C(C)(C)C)c([N+](=O)[O-])c1C(N)=O | -3.65% (inactive)
CNC(=S)NNC(=O)c1sccc1OCc1ccccc1 | 6.65% (inactive)
COc1ccc(N(CC(=O)NC2CCCC2)C(=O)CS(=O)CC(=O)Nc2ccc3c(c2)OCO3)cc1 (stereo not given) | 1.5% (inactive)
O=C1[C@@H]2C(Cc3ccc(O)cc3)NC3(C(=O)Nc4ccc(F)cc43)[C@@H]2C(=O)N1c1ccc(F)cc1 (stereo not given in full) | 1.44% (inactive)

Structure (SMILES) | activation
Cc1cc(C)c(C)c(S(=O)(=O)Nc2ccc(O)cc2)c1C | 3.2% (inactive)
Cc1cc(S(=O)(=O)NC2CCCCC2)ccc1OCC(=O)NCc1cccnc1 | 7.03% (inactive)
CC(C)(C)NS(=O)(=O)CC12CCC(CC1=O)C2(C)C (stereo not given) | 3.18% (inactive)
Cc1ccc(-n2c(=O)cc(N3CCN(Cc4ccccc4)CC3)[nH]c2=O)cc1 | 7.71% (inactive)
CCOc1ccc2[nH]c(C(=O)N/N=C/c3cccc(OC)c3OC)cc2c1 | 4.96% (inactive)
CCCn1c(SCC(=O)Nc2c(C)cccc2C)nnc1C(C)C | -3.62% (inactive)
CCOC(=O)C1C(c2ccc(O)cc2)NC(=O)NC1(O)C(F)(F)F (stereo not given) | 3.08% (inactive)
CN(Cc1ccco1)S(=O)(=O)c1nnc(NC(=O)c2ccccc2)s1 | 2.57% (inactive)
O=C(NCCS(=O)(=O)NCc1ccc(F)cc1)c1ccccc1 | -3.96% (inactive)
O=S(=O)(Nc1ccccc1Br)c1cccs1 | 8.11% (inactive)
COc1ccc(-c2nc(CS(=O)(=O)CC(=O)NCc3cccc(Br)c3)c(C)o2)cc1 | 4.07% (inactive)
COc1cccc2cc(-c3cc(=O)oc4cc(C)c(O)cc34)oc12 | 1.11% (inactive)
Cc1ccc(NC(=O)COc2ccc(/C=C3/NC(=O)NC3=O)cc2)cc1 | 1.1% (inactive)
CC(NC(=S)NNS(=O)(=O)c1ccc(C(C)(C)C)cc1)c1ccccc1 (stereo not given) | -3.78% (inactive)
OC(COCCC12CC3CC(CC(C3)C1)C2)CN1CCCCC1 (stereo not given) | 3.12% (inactive)
CCc1ccc(NC(=O)CN2C(=O)CSC2=O)cc1 | 13.7% (active)
COc1ccc(S(=O)(=O)N2CCOC2CNC(=O)C(=O)NCc2ccncc2)cc1OC (stereo not given) | 1.9% (inactive)
O=C(O)COc1ccc(/C=N/O)cc1Br | 1.32% (inactive)
CN(c1ccccc1)S(=O)(=O)c1cc(C(=O)N2CCN(c3ncccn3)CC2)ccc1Cl | 15.4% (active)
Cc1nc(C(=O)NCc2ccccc2)sc1C1(C)CC(c2cccnc2)=NO1 (stereo not given) | 6.13% (inactive)
CC(=O)c1cccc(NC(=O)C2CCN(C(=O)c3ccccc3Cl)CC2)c1 | 1.54% (inactive)
CCOC(=O)c1c(-c2ccc(-c3ccccc3)cc2)csc1NC(=O)CCC(=O)O | 9.5% (active)
Cc1oc2c(F)c(F)c(F)c(F)c2c1S(=O)(=O)Nc1cccc(C(F)(F)F)c1 | 16.5% (active)
